The campaign covered roughly 360,000 compounds. About 3,900 (1.1%) were called active. What follows is part of a selection rich in actives, with near analogues and random picks from the rest. Unmarked numbers belong to inactive results.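 The calls were made as follows: active = mean replicate inhibition score of at least 50 and every replicate individually at or above 50; inconclusive = only one of the two criteria met; inactive = mean below 50 and not all replicates reaching 50.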

Results on 45 compounds are retold here after PubChem BioAssay AID651610 (Broad Institute, 2012).

A short description of the test: blockers of JRFL envelope-mediated fusion – HeLa-JRFL effector, CEM21 target cells, luciferase, primary screen (AID 651610).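 Also: 0% = plate neutral controls and 100% = maraviroc near 300 nM.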 Conditions: HeLa-JRFL Env/CEM21 cell fusion, hits give high values; at 16.7 µM unless noted.
Broadly, the inhibition is the change of the read-out against control, counted positive when it falls. As to `C[C@H](CO)N1C[C@H](C)[C@H](CN(C)Cc2ccc(C(F)(F)F)cc2)OCCCC[C@H](C)Oc2ccc(NS(=O)(=O)c3ccc(Cl)cc3)cc2C1=O`, the inhibition is 18.4%. The figure for `CO[C@@H]1CN(C)C(=O)c2cc(NS(=O)(=O)c3ccc(C)cc3)ccc2OC[C@H](C)N(C(=O)NC(C)C)C[C@@H]1C` is 64.3% (active); for `CCN1C[C@@H]2[C@@H]3C(=O)N(Cc4ccccc4)C(=O)[C@@H]3[C@](Cc3ccccc3)(C(=O)OC)N2C1=NC1CCCCC1` it is 16.7% [at 12.3 µM]; for `C[C@H]1CN([C@@H](C)CO)C(=O)c2cc(NC(=O)Nc3ccc4c(c3)OCO4)ccc2O[C@H]1CN(C)S(=O)(=O)c1ccc(F)cc1` it is 68.9% (active).

Regarding `C[C@H]1CCCCO[C@@H](CN(C)C(=O)c2ccccc2)[C@@H](C)CN([C@@H](C)CO)C(=O)c2cc(NS(=O)(=O)c3ccccc3)ccc2O1`, the inhibition is -27.7%. Then `C/C=C/c1cnc2c(c1)C(=O)N([C@@H](C)CO)C[C@H](C)[C@@H](CN(C)C(=O)C1CC1)O2`, with 10.3%.

Take `C[C@@H]1CN([C@@H](C)CO)S(=O)(=O)c2ccc(-c3cccnc3)cc2O[C@H]1CN(C)CC1CCOCC1`: the inhibition was -3.87%. The figure for `COc1cccc(NC(=O)N[C@@H]2CC[C@H](CC(=O)NCc3ccccn3)O[C@H]2CO)c1` is -38%. The figure for `COCC(=O)N1C[C@H](C)[C@@H](OC)CN(C)C(=O)c2cc(NC(=O)c3ccc(OC)cc3)ccc2OC[C@H]1C` is -0.959%; for `C[C@@H]1CN([C@@H](C)CO)C(=O)c2cccc(NS(=O)(=O)c3ccc(Cl)cc3)c2O[C@@H]1CN(C)Cc1ccccc1` it is -7.04%; for `C[C@@H]1CN([C@@H](C)CO)C(=O)c2cc(N(C)C)ccc2O[C@H]1CN(C)Cc1ccc(C(F)(F)F)cc1` it is 14.9%. As for `C[C@H](CO)N1C[C@H](C)[C@@H](CN(C)S(=O)(=O)c2cccc(F)c2)OCc2ccccc2-c2c(n(C)c3ccccc23)C1=O`, the inhibition was 56% (active). `CNC(=O)C[C@@H]1CC[C@H]2[C@@H](COc3ccc(NC(=O)NCc4ccccc4)cc3C(=O)N2C)O1`: the inhibition was -0.208%.

Take `C[C@@H]1CCCCO[C@@H](CN(C)S(=O)(=O)c2ccc(F)cc2)[C@@H](C)CN([C@@H](C)CO)C(=O)c2cc(NC(=O)Nc3ccc4c(c3)OCO4)ccc2O1`: the inhibition is -5.81%. Then `C[C@@H]1CCCCO[C@@H](CN(C)Cc2ccncc2)[C@@H](C)CN([C@@H](C)CO)C(=O)c2cc(NC(=O)Nc3ccc(F)cc3)ccc2O1`, with -4.96%. For `C[C@@H]1CCCCO[C@H](CN(C)C)[C@H](C)CN([C@@H](C)CO)C(=O)c2cc(NS(=O)(=O)c3cn(C)cn3)ccc2O1`, the inhibition is 57.7% (active). As for `C[C@@H]1CN([C@H](C)CO)C(=O)c2cc(NC(=O)Nc3ccccc3)ccc2O[C@@H](C)CCCCO[C@H]1CN(C)Cc1ccc(C(F)(F)F)cc1`, the inhibition is 5.92%. With `COCC(=O)Nc1ccc2c(c1)C(=O)N(C)[C@H]1CC[C@H](CC(=O)Nc3ccccc3)O[C@H]1CO2`, the inhibition is 12.1%. As for `C/C=C/c1ccc([C@@H]2[C@@H](CO)N(C(=O)CN(C)C)C23CN(C(=O)C2CCCC2)C3)cc1`, the inhibition was 25.3%.

On to `Cc1ccc(S(=O)(=O)NCC[C@@H]2CC[C@H](NC(=O)c3ccccn3)[C@H](CO)O2)cc1`, for which the inhibition is -12.9%. Then `Cc1ccc(S(=O)(=O)N[C@@H]2CC[C@@H](CC(=O)O)O[C@@H]2CO)cc1`, with 7.43%; and `Cc1noc(C)c1NC(=O)Nc1ccc2c(c1)C(=O)N([C@H](C)CO)C[C@@H](C)[C@H](CN(C)S(=O)(=O)c1ccc(Cl)cc1)OCCCC[C@H](C)O2`, with -20.3%. The figure for `CSCCC(NS(=O)(=O)c1ccc2c(c1)oc(=O)n2C)C(=O)NC1CCCc2ccccc21` (configuration not stated) is 87% [at 12.3 µM] (active); for `CNC[C@H]1Oc2cc(-c3cccnc3)ccc2S(=O)(=O)N([C@@H](C)CO)C[C@H]1C` it is -16.2%; for `COc1ccc(NC(=O)Nc2ccc3c(c2)CC(=O)N([C@@H](C)CO)C[C@H](C)[C@@H](CN(C)S(=O)(=O)c2cn(C)cn2)O3)cc1` it is 13%. The figure for `CCNC(=O)c1cc2c(c(-c3cccc(C4=CCCC4)c3)n1)[C@H](CCO)N([S@@](=O)C(C)(C)C)C2` is -0.132%; for `COc1cccc(-c2cnc3c(c2)C(=O)N([C@H](C)CO)C[C@@H](C)[C@H](CN(C)Cc2ccc(F)cc2)O3)c1` it is 7.73%; for `Cc1ccc(S(=O)(=O)N(C)C[C@@H]2Oc3ncc(-c4cc5ccccc5o4)cc3C(=O)N([C@H](C)CO)C[C@@H]2C)cc1` it is 73% (active). With `O=C(CN1CCOCC1)NCC[C@H]1CC[C@@H](NC(=O)Nc2ccc(Cl)cc2)[C@@H](CO)O1`, the inhibition was 2.67%. `C[C@H](CO)N1C[C@H](C)[C@@H](CN(C)C(=O)Nc2cccc3ccccc23)OCCCC[C@H](C)Oc2ccc(N(C)C)cc2C1=O`: the inhibition was 67.4% (active). On to `C[C@H]1CN([C@@H](C)CO)S(=O)(=O)c2ccc(C3=CCCC3)cc2O[C@@H]1CN(C)Cc1ccccc1`, for which the inhibition is 18.3%. Then `C[C@H](CO)N1C[C@H](C)[C@H](CN(C)Cc2ccc(C(=O)O)cc2)Oc2ccc(NS(=O)(=O)c3cn(C)cn3)cc2CC1=O`, with -3.12%. As to `COc1cccc(S(=O)(=O)Nc2ccc3c(c2)C(=O)N(C)C[C@@H](OC)[C@@H](C)CN[C@@H](C)CO3)c1`, the inhibition was 3.22%. Regarding `C[C@@H]1CN([C@@H](C)CO)C(=O)c2cc(NC(=O)c3ccncc3)ccc2O[C@@H]1CN(C)Cc1ccncc1`, the inhibition was 85.6% (active). The figure for `C[C@@H]1CN([C@H](C)CO)C(=O)c2cccc(NC(=O)Nc3cccc4ccccc34)c2O[C@@H]1CN(C)Cc1ccccc1` is -16.3%; for `C[C@@H](NC(=O)C[C@@H]1CC[C@@H](NC(=O)C2CCOCC2)[C@@H](CO)O1)c1ccccc1` it is -27.6%; for `C[C@@H]1CN([C@H](C)CO)C(=O)Cc2cc(NS(=O)(=O)c3ccc(Cl)cc3)ccc2O[C@H]1CN(C)S(=O)(=O)c1cccs1` it is -4.91%. Then `C[C@@H]1CN([C@@H](C)CO)C(=O)c2cc(-c3ccccc3F)cnc2O[C@H]1CN(C)C(=O)C1CC1`, with 15%.

Take `CNC(=O)C[C@@H]1CC[C@H]2[C@H](COc3ccc(NC(=O)c4cccc(OC)c4)cc3C(=O)N2C)O1`: the inhibition is -18.7%. Then `COc1ccc(S(=O)(=O)N(C)C[C@@H]2OCCCC[C@H](C)Oc3ccc(NC(=O)NC4CCCCC4)cc3C(=O)N([C@H](C)CO)C[C@H]2C)cc1`, with 20.2%. Then `C[C@@H]1CCCCO[C@@H](CN(C)CC2CCCCC2)[C@H](C)CN([C@H](C)CO)C(=O)c2cc(NC(=O)C3CCCCC3)ccc2O1`, with 68.4% (active).

On to `CN1C(=O)c2cc(NC(=O)c3cnccn3)ccc2OC[C@@H]2O[C@H](CC(=O)O)CC[C@@H]21`, for which the inhibition was -25.8%. The figure for `C[C@H](CO)N1C[C@H](C)[C@H](CN(C)C(=O)NC2CCCCC2)OCCCC[C@H](C)Oc2ccc(NC(=O)Nc3ccc4c(c3)OCO4)cc2C1=O` is 18.2%. Then `COCC(=O)N1C[C@@H](C)[C@H](OC)CN(C)C(=O)c2ccc(NC(=O)c3ccc(F)cc3)cc2OC[C@H]1C`, with 19.1%. Then `Cc1ccccc1S(=O)(=O)NCC[C@@H]1CC[C@H](NC(=O)C2CC2)[C@@H](CO)O1`, with 0.439%.
